We go through six compounds from PubChem BioAssay (Tox21).

Results filed as inconclusive are left out. The source made the active and inactive calls. Unless noted, calls come from the whole dose curve.

Experiment [1] can be described thus: Nuclear factor erythroid 2-related factor 2/antioxidant responsive element (Nrf2/ARE) small molecule agonists: qHTS cell viability counter screen in human keratinocytes (AID 1919968; active = well fitted curve in the direction sought with a large enough effect in the repeat runs; an effect the other way counts as inactive or inconclusive; note: nearly all actives have a fitted effect of over 55% in size). The procedure, abridged:
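Stably transfected HaCaT (KeratinoSens), 1,500/well. Test agents in DMSO were applied for 23 h, 37 C/5% CO2. CellTiter-Fluor was incubated 1 h before the fluorescence read.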
On the technique in general: Quantitative high-throughput screening tests each substance at several concentrations.

The nature of experiment [2]: Nuclear factor erythroid 2-related factor 2/antioxidant responsive element (Nrf2/ARE) small molecule agonists: luciferase reporter gene qHTS assay in human keratinocytes (AID 1919969). Note: nearly all actives have a fitted effect of over 35% in size. Note: potency is the fitted concentration of half-maximal effect.
In experiment [3] the target is Gonadotropin-releasing hormone receptor (Homo sapiens) (UniProt P30968). The experiment in a line: Human gonadotropin-releasing hormone receptor (GnRHR) small molecule agonists, calcium flux assay in GnRHR-HEK293 cells (AID 1920063). Note: nearly all actives have a fitted effect of over 35% in size. The procedure, abridged: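 Stable human GnRHR HEK293 line. 18 h plating, then calcium dye for 1 h at 37 C. Agonist-mode compound addition from DMSO stocks; fluorescence monitored 3 min.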
(In general: Calcium flux is commonly read through the fluorescence of an indicator in the cells.)

Experiment [4] concerns the target KiSS-1 receptor (Homo sapiens) (UniProt Q969F8). The experiment can be described thus: Human kisspeptin (KISS1R) small molecule agonists, calcium flux assay in KISS1R-HEK293 cells (AID 1920064; active = well fitted curve in the direction sought with a large enough effect in the repeat runs; an effect the other way counts as inactive or inconclusive). The gist of the method: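 After overnight (18 h) culture at 37 C/5% CO2, human KISS1R-HEK293 cells received calcium dye for 1 h, then test compound; emission at 540 nm (excitation 480 nm) was tracked for 3 min.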

Experiment [5] in a line: G protein-coupled receptor (GPCR) small molecule agonists, calcium flux assay: HEK293 wild type cell line counter screen (AID 1920065). The procedure, abridged: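 Following 18 h incubation at 37 C/5% CO2, plates got calcium dye for 1 h; compounds, ATP or DMSO were then pinned in and fluorescence followed kinetically (480/540 nm).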
Experiment [6] in a line: p53 small molecule agonists, cell-based qHTS assay with rat liver microsomes: qHTS cell viability counter screen (AID 1963580). Note: nearly all actives have a fitted effect of over 45% in size. The procedure, abridged: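 Rat liver microsome (0.5 mg/mL final) and NADPH (0.5 mg/mL final) co-incubation with compounds for 16 h at 37 C on HCT-116 p53RE-bla cells; cytotoxicity taken from intracellular ATP luminescence.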
A short description of experiment [7]: p53 small molecule agonists, cell-based qHTS assay: qHTS cell viability counter screen (AID 1963581). Note: nearly all actives have a fitted effect of over 45% in size. The procedure, abridged: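 qHTS counter screen: 16 h compound exposure at 37 C of p53RE-bla HCT-116 cells (4,000 per well, seeded 5 h prior), cell viability by ATP luminescence.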
The target of experiment [8] is 5-hydroxytryptamine receptor 2A (Homo sapiens) (UniProt P28223). The experiment can be described thus: 5-hydroxytryptamine receptor 2A (HTR2A) small molecule antagonists, cell-based qHTS assay (AID 1963586). Note: nearly all actives have a fitted effect of over 45% in size. The gist of the method:
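CHO cells stably expressing human HTR2A were plated for 18 h at 37 C, then loaded with calcium dye for 1 h. Compounds were preincubated 5 min at room temperature before DOI (4 nM solution) was added. Kinetic fluorescence was read for 3 min.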

For experiment [9] the target is unchanged. The experiment can be described thus: 5-hydroxytryptamine receptor 2A (HTR2A) small molecule agonists, cell-based qHTS assay (AID 1963587). Note: nearly all actives have a fitted effect of over 30% in size. The procedure, abridged: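 Kinetic calcium-flux fluorescence (2 min, 1 sec intervals) after compound addition in agonist mode. HTR2A-CHO cells were cultured 18 h, then dye-loaded 1 h at 37 C.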
The target in experiment [10] is Muscarinic acetylcholine receptor M1 (Homo sapiens) (UniProt P11229). The experiment in a line: Cholinergic receptor muscarinic 1 (CHRM1) small molecule antagonists, cell-based qHTS assay (AID 1963588). Note: nearly all actives have a fitted effect of over 40% in size. The gist of the method:
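Compounds were tested at 15 concentrations in three independent runs. Dye-loaded CHRM1-CHO cells were exposed 5 min at room temperature before stimulation by acetylcholine added at 50nM. Intracellular calcium was read kinetically on FDSS for 3 min.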

Experiment [11] shares this target. The experiment can be described thus: Cholinergic receptor muscarinic 1 (CHRM1) small molecule agonists, cell-based qHTS assay (AID 1963589). Note: nearly all actives have a fitted effect of over 35% in size. The gist of the method: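 Kinetic fluorescence (1 s intervals) of calcium-sensitive dye in human M1 CHO cells after compound addition; cells pre-incubated 18 h at 37 C/5% CO2 and dye-loaded 1 h.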
Experiment [12] concerns the target Beta-2 adrenergic receptor (Homo sapiens) (UniProt P07550). The experiment can be described thus: Adrenergic beta2 receptor (ADRB2) small molecule antagonists, cell-based qHTS assay (AID 1963592). Note: series mostly up to about 92 µM; nearly all actives have a fitted effect of over 50% in size. The procedure, abridged: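 Assay format: CHO-ADRB2 cells, 18-20hr seeding at 37C/5% CO2, then compound plus 1nM isoproterenol agonist mix for 0.5hr RT. Homogeneous time-resolved fluorescence cAMP detection after 1hr, expressed as 665/615 nm ratio.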

Experiment [13] is described as follows: p53 small molecule agonists, cell-based qHTS assay with human liver microsomes: qHTS cell viability counter screen (AID 1963579). Note: nearly all actives have a fitted effect of over 45% in size. The gist of the method: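 Viability of p53RE-bla cells is measured as CellTiter-Glo luminescence following a 16 h, 37 C incubation with compound, liver microsomes from human donors and NADPH.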
A short description of experiment [14]: cAMP Responsive Elements (CRE) small molecule agonists, cell-based qHTS assay (AID 1963590). The gist of the method:
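Test agents in DMSO were incubated 3 h at 37 C/5% CO2 with CRE-bla HEK 293T cells seeded 18 h earlier; LiveBLAzer B/G FRET substrate was added and read after 2 h at room temperature.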

Experiment [15] is described as follows: cAMP Responsive Elements (CRE) small molecule antagonists, cell-based qHTS assay (AID 1963591; active = well fitted inhibition curve with a large enough effect in the signal ratio in the repeat runs, not every such curve was filed as active; the % refers to the signal ratio). The procedure, abridged:
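Reporter line CRE-bla HEK 293T in dialyzed-FBS DMEM; cells preincubated 18 h, treated 3 h with compound plus NKH477 (0.25 uM final); LiveBLAzer FRET, 2 h RT.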

For experiment [16], the target named is D(2) dopamine receptor (Homo sapiens) (UniProt P14416). The experiment can be described thus: Dopamine D2 receptor (DRD2) small molecule agonists, cell-based qHTS assay (AID 1963594). Note: nearly all actives have a fitted effect of over 35% in size. The procedure, abridged:
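cAMP accumulation in DRD2-HEK293 cells measured by HTRF after 1 h detection; compounds added 10 min before NKH477 (200nM […]) forskolin-analogue stimulation, 30 min at room temperature, with Ro20-1724 present at 0.1 mM final.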

The target is the same in experiment [17]. The experiment in a line: Dopamine D2 receptor (DRD2) small molecule antagonists, cell-based qHTS assay (AID 1963595; active = well fitted inhibition curve with a large enough effect in the signal ratio in the repeat runs, with a control signal flat; the % refers to the signal ratio). The procedure, abridged: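 Human DRD2 antagonist qHTS measuring cAMP by HTRF. The cells are exposed to compound for 10 min, then to NKH477 (200 nM) and quinpirole (12 nM) for 30 min at RT, with Ro20-1724 (0.1 mM) present throughout.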
Experiment [18] deals with Beta-2 adrenergic receptor (Homo sapiens) (UniProt P07550). The experiment can be described thus: Adrenergic beta2 receptor (ADRB2) small molecule agonists, cell-based qHTS assay (AID 1963593).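 Note: CHO cells stably overexpressing human ADRB2.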 The gist of the method: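 CHO cells stably over-expressing ADRB2 were plated overnight at 37C, then dosed with compounds plus a stimulation mix containing 100uM IBMX and 25uM Ro-20-1724 for 0.5hr at room temperature. cAMP was measured by HTRF competition, 1hr.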
Chain of Beta-2 adrenergic receptor (Homo sapiens) (P07550 whole entry, looked up): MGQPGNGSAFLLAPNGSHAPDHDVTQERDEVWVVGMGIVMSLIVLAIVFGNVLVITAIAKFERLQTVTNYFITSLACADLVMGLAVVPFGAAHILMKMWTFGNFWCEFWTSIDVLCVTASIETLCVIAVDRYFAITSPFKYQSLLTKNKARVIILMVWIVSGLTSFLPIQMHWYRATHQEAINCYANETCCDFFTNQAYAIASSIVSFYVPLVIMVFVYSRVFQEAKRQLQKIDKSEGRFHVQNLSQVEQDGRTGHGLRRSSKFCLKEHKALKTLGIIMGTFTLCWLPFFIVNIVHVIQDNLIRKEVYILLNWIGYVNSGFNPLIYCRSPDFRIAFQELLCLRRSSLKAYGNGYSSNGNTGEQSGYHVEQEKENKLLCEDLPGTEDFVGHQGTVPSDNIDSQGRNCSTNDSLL

Chain of 5-hydroxytryptamine receptor 2A (Homo sapiens) (P28223 whole entry, looked up): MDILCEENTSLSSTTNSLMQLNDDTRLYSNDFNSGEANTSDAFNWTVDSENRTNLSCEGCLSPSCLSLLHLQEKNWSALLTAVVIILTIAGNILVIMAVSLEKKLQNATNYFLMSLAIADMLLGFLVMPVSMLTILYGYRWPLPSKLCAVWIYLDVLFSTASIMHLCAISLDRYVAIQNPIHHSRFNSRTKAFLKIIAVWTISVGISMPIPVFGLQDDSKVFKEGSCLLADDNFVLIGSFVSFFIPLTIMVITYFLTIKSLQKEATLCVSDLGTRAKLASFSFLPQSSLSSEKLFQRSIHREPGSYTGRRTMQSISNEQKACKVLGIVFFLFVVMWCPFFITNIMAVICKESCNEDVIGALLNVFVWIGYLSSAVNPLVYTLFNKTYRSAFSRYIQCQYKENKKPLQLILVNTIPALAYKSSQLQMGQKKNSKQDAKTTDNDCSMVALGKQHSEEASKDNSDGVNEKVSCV
Chain of KiSS-1 receptor (Homo sapiens) (Q969F8 whole entry, looked up): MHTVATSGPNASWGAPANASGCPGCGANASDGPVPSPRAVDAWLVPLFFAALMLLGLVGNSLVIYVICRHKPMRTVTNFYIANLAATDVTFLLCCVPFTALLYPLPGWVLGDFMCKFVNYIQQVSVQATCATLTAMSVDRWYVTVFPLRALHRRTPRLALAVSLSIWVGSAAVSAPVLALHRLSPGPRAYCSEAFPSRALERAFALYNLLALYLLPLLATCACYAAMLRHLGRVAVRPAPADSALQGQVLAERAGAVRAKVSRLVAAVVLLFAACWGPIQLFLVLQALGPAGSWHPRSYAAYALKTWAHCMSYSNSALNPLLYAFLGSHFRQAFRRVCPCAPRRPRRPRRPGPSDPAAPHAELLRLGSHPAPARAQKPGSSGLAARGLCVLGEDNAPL
Chain of D(2) dopamine receptor (Homo sapiens) (P14416 whole entry, looked up): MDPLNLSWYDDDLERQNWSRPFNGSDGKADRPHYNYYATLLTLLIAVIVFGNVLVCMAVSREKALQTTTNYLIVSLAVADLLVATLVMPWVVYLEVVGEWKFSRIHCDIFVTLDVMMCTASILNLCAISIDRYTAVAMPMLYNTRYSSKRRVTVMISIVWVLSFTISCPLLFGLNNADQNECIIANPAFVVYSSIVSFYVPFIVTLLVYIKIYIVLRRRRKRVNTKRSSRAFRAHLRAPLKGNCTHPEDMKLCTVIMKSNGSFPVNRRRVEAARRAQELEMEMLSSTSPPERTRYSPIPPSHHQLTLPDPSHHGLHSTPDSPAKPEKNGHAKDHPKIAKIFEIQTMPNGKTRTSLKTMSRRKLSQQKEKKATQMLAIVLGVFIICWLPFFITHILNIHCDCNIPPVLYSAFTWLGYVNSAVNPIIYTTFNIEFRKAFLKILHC
Chain of Gonadotropin-releasing hormone receptor (Homo sapiens) (P30968 whole entry, looked up): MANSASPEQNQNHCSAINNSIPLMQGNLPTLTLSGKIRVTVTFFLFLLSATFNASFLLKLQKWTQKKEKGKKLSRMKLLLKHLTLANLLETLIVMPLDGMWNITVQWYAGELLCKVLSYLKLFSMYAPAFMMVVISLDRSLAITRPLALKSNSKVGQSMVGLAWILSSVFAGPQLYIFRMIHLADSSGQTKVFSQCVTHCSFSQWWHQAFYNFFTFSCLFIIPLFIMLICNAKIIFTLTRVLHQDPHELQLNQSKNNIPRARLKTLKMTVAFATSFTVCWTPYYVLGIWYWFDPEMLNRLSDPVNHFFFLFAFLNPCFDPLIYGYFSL
Chain of Muscarinic acetylcholine receptor M1 (Homo sapiens) (P11229 whole entry, looked up): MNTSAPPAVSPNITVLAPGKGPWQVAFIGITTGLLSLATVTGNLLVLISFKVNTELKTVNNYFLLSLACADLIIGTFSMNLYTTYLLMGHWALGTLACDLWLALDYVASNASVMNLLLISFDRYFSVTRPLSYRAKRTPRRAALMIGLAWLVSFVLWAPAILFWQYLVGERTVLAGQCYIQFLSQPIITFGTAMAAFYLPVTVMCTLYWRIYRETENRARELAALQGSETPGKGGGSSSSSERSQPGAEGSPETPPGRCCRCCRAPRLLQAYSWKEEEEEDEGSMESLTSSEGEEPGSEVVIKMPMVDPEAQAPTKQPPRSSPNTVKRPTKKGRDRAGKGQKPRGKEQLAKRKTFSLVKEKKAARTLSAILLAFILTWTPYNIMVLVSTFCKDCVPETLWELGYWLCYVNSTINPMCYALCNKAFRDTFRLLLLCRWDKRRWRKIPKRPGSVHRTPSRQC

`CSC(C)(C)/C=N/O`: the Potency result in experiment [1], in [2], in [3], in [4], in experiment [5] and in experiment [6] was “inactive” throughout. Further, the Potency result in [7], in [8], in [9], in experiment [10], in experiment [11] and in experiment [12] was “inactive” in each case.

In the case of `CC1CN1P(=O)(N1CC1C)N1CC1C` (stereo not drawn), the Potency result in experiment [1], in experiment [2], in experiment [3], in experiment [4], in experiment [5] and in experiment [13] was “inactive” throughout. For the same compound, the Potency result in experiment [6], in [8], in experiment [9], in experiment [10], in [11] and in experiment [14] was “inactive” throughout. The Potency entry in experiment [15], in [12], in experiment [16] and in [17] was “inactive” in each case.

With `CCOC(=O)NC(O)C(Cl)(Cl)Cl` (stereo not drawn), the Potency result in experiment [1], in experiment [2], in experiment [3], in experiment [4], in experiment [5] and in [13] was “inactive” each time. The Potency entry in [6], in experiment [8], in experiment [9], in experiment [10], in experiment [11] and in experiment [14] was “inactive” throughout. Further, the Potency result in experiment [16] and in experiment [17] was “inactive” throughout.

Take `c1csc(-c2ccc(-c3cccs3)s2)c1`: the Potency result in [1], in experiment [3], in experiment [4], in experiment [5], in experiment [6] and in experiment [7] was “inactive” throughout. The Potency result in [8], in experiment [9], in experiment [10], in [11], in [18] and in experiment [17] was “inactive” each time. Moreover, the Potency in experiment [2] is 8.63 µM (active).

As for `Clc1ccccc1`, the Potency entry in [1], in experiment [2], in [3], in experiment [4], in [5] and in [13] was “inactive” each time. The Potency entry in experiment [6], in [8], in experiment [9], in experiment [10], in [11] and in [14] was “inactive” in each case. Also, the Potency entry in experiment [15], in experiment [12], in experiment [18], in experiment [16] and in experiment [17] was “inactive” throughout.

For `O=C(O)c1c(Cl)ccc2cc(Cl)cnc12`, the Potency entry in experiment [1], in [2], in experiment [3], in experiment [4], in experiment [5] and in experiment [13] was “inactive” throughout. The Potency result in [7], in [8], in [9], in experiment [10], in experiment [11] and in experiment [14] was “inactive” in each case. The Potency entry in [15], in experiment [12], in experiment [18] and in experiment [17] was “inactive” each time.
